Data taken from PubChem BioAssay (Tox21).
Values without a mark were called inactive. Calls follow the shape of the dose curve; as a rule, active = well fitted curve in the direction sought with a large enough effect in the repeat runs; inconclusive = weak or mixed curves; inactive = flat fitted curve, though single readings scatter.
% is scaled to controls: 0 for no effect and ±100 for the full control effect.

Assay: qHTS assay to test for compound auto fluorescence at 590 nm (red) in HEK293 cells (AID 720679)
Details: red autofluorescence 540/590 nm; series mostly up to 91.3 µM; fluorescence, % of fluorescent control: at the top concentration
In short: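 We plated HEK293 cells in 10% dialyzed FBS medium, let them adhere for 4-5 hr, then added 23 nL compound. Overnight at 37C and 5% CO2 preceded fluorescence measurement at 540/590nm.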
`CN(C)C(=O)NC1(c2ccccc2)CCN(CCC[C@]2(c3ccc(Cl)c(Cl)c3)CCCN(C(=O)c3ccccc3)C2)CC1` gave a fluorescence, % of fluorescent control of -0.621% [at 18.6 µM]. In the case of `O=C(O)C(=O)Cc1c[nH]c2ccccc12`, the “fluorescence, % of fluorescent control” value is reported as 0.196%. For `CCCCNc1cc(C(=O)O)cc(S(N)(=O)=O)c1Oc1ccccc1`, the fluorescence, % of fluorescent control was -0.225% [at 18.6 µM]. With `CCCCOc1cc(C(=O)NCCN(CC)CC)c2ccccc2n1` the fluorescence, % of fluorescent control was -0.209% [at 18.6 µM]. `CCCCc1ccc2nc(NC(=O)OC)[nH]c2c1` showed a fluorescence, % of fluorescent control of 0.021% [at 18.6 µM]. With `CCC1(C)NC(=O)NC1=O` (stereo not given) the “fluorescence, % of fluorescent control” value was 0.421%. For `OCC(CBr)(CBr)CBr`, the “fluorescence, % of fluorescent control” value was -0.194%. For `NNS(=O)(=O)c1ccc(Oc2ccc(S(=O)(=O)NN)cc2)cc1`, the “fluorescence, % of fluorescent control” value was 0.0155%. For `C=CCCC=C`, the “fluorescence, % of fluorescent control” value was 0.198% [at 95.7 µM]. `COc1cc(N)c(Cl)cc1C(=O)NC1CCN(Cc2ccccc2)CC1` gave a fluorescence, % of fluorescent control of -0.139% [at 18.6 µM]. In the case of `CCOC(=O)C1CC(=O)C(=C(O)C2CC2)C(=O)C1` (stereo not given), the “fluorescence, % of fluorescent control” value is reported as -0.0059%. With `CC(CNC1CCCCC1)OC(=O)c1ccccc1` (stereo not given) the fluorescence, % of fluorescent control was 0.178% [at 18.6 µM]. For `ICCc1ccccc1`, the “fluorescence, % of fluorescent control” value was 0.534%. For `Cc1cccc(C)c1NC(=O)CN1CCCCCC1`, the “fluorescence, % of fluorescent control” value was 0.0062% [at 46 µM]. For `O=S(=O)(O)C(F)(F)F`, the “fluorescence, % of fluorescent control” value was 0.0409%. For `CCOC(=O)NCCC[Si](OCC)(OCC)OCC`, the “fluorescence, % of fluorescent control” value was -0.485%. With `CCN(CC)CCNC(=O)COc1ccc(Cl)cc1` the “fluorescence, % of fluorescent control” value was -0.0839% [at 46 µM]. With `CCCN(CCC)C(=O)C(CCC(=O)O)NC(=O)c1ccccc1` (stereo not given) the “fluorescence, % of fluorescent control” value was -0.0268% [at 46 µM]. For `Cc1ccc([N+](=O)[O-])cc1Cl`, the “fluorescence, % of fluorescent control” value was -0.248% [at 95.7 µM]. Work on `CCC(=O)O[C@]1(C(=O)SCF)[C@H](C)C[C@H]2[C@@H]3C[C@H](F)C4=CC(=O)C=C[C@]4(C)[C@@]3(F)[C@@H](O)C[C@@]21C` yielded a fluorescence, % of fluorescent control of -0.0536% [at 18.6 µM].
